Assay results reported in article PMC5540273 (PLoS ONE, 2017).

What follows are molecules tested on T1, PCTK3. Details: concentration: 1 μM,replicates: in singlicate; n = 1.
T1 construct: gene CDK18
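Further: KINOMEscan kinase panel screen.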

| SMILES | %Inh [%] |
| --- | --- |
| CCn1c(-c2nonc2N)nc2c(C#CC(C)(C)O)nc(OCCN)cc21.Cl.Cl [GSK902056] | 0 |
| COc1ccc(C[C@@H](CN)NC(=O)c2cc(Br)c(-c3ccnc4[nH]ccc34)s2)cc1.Cl.Cl [GSK1389063] | 0 |
| Cc1ccc2c(-c3ccncc3)c(-c3ccc(F)cc3)nn2c1.Cl [GW461484] | 11 |
| Cl.Cl.NC[C@H](Cc1ccc(C(F)(F)F)cc1)NC(=O)c1cc(Br)c(-c2ccnc3[nH]ccc23)s1 [GSK1487252] | 0 |
| O=C(NCCCN1CCOC1=O)c1cnc(NCc2cc(Cl)ccc2Cl)nc1NC1CCCC1 | 13 |
| C=CC(=O)Nc1cc2c(Nc3ccc(F)c(Cl)c3)ncnc2cc1OCCCN1CCOCC1 [GW781483] | 0 |
| NC(=O)c1cc(-c2ccccc2)cc2c(C3CCNCC3)c[nH]c12 [GSK301362] | 0 |
| C[C@@H]1CCN(C(=O)CC#N)C[C@@H]1N(C)c1ncnc2[nH]ccc12 | 8 |
| Cc1occc1-c1nc(N)c(OC[C@@H](N)Cc2c[nH]c3ccccc23)cc1-c1cc2c(C)n[nH]c2cn1 [GSK1660450] | 0 |
| C[C@H]1Oc2cc(cnc2N)-c2c(nn(C)c2C#N)CN(C)C(=O)c2ccc(F)cc21 | 29 |
| CN(C)CC(O)COc1ccc(Nc2nccc(-c3cnn4nc(N5CCOCC5)ccc34)n2)cc1 (stereo not drawn) [GW767488] | 52 |
| CCN(CC)CCCCNc1ncc2cc(-c3c(Cl)cccc3Cl)c(NC(=O)NC(C)(C)C)nc2n1 | 0 |
